Bioassay records: PubChem, several laboratories
Hits are enriched below; roughly 28% of the tested compounds scored in any of these assays.
CYP2C9 activ: activators of human CYP2C9. P11712. recombinant CYP2C9, luciferin-H conversion, luminescence; stronger effect = higher value; factor 1 = untreated enzyme, 0 = blocked. activation factor at 5 µM. 1.4% of 96,000 active;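 active = activation factor of 2 or more for CYP2C9 at a 5 µM dose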;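 also: 0 = sulfaphenazole-blocked wells and 1 = vehicle-only wells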
CYP2C19 inh: inhibitors of human CYP2C19. AID 778. 21% of 96,000 active. P33261. CYP2C19 Supersomes, luciferin-H EGE luminescence, 30 min. inhibition, % at 5 µM;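 active = CYP2C19 inhibition above a set limit at 5 µM in the primary screen, cut at about 50% in these data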;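 also: plate controls were negative control wells for no effect and 2.5 mM tranylcypromine positive control for full effect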
Target sequence (P33261 whole entry, looked up): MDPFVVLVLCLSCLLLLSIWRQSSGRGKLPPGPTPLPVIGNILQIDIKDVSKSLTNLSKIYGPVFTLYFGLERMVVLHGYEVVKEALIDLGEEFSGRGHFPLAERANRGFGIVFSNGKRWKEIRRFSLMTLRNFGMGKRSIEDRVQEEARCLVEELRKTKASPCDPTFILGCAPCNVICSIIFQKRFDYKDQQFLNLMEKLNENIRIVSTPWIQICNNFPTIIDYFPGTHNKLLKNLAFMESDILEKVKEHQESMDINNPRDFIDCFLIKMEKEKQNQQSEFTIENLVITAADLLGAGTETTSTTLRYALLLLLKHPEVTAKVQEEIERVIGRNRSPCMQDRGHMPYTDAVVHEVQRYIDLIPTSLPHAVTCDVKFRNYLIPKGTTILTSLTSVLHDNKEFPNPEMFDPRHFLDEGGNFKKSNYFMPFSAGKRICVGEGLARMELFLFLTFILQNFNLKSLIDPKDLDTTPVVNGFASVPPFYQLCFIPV
D1 allo mod: allosteric modulators of human D1 dopamine receptor. P21728. HEK293 D1, CRE-luciferase, dopamine EC30 potentiation; actives deviate in either direction. B-score at 10 µM. 5.9% of 58,000 active;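 active = luminescence count or its row- and column-corrected plate score outside the 99.7% band of the plate's sample wells, on either side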
CYP2C19 act: increases human CYP2C19 enzyme activity. P33261. recombinant CYP2C19, luciferin-H EGE luminescence; stronger effect = higher value; 0 = fully inhibited enzyme, 1 = untreated enzyme. activation factor at 5 µM. 96,000 tested, under 10 active. AID 1025;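 active = activation factor of at least 2 at 5 µM in the primary screen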;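 also: 0 = wells with 2.5 mM tranylcypromine and 1 = vehicle-only wells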
hDAT+cocaine: human DAT dopamine uptake with cocaine, either direction; B-score at 10 µM; AID 449768; LLC-PK1 hDAT cells, [14C]-dopamine uptake with cocaine IC80; actives deviate in either direction; 1.3% of 110,000 active;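 active = Z score or B-score, a plate-position-corrected score, falls beyond the plate's 99.7% confidence bounds, in either direction; inactive = both scores lie inside the 99.7% bounds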;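 also: scored against the spread of the other compound wells on the same plate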
CYP2C9 inhib: human CYP2C9 inhibition; AID 777; inhibition, % at 5 µM; 20% of 96,000 active; CYP2C9 Supersomes, luciferin-H conversion, luminescence; P11712;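 active = blocking of liver enzyme CYP2C9 beyond about 50% at 5 µM, limit read from the data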
An asterisk follows results filed as active; . = not tested or not shown.

SMILES	CYP2C9 activ	CYP2C19 inh	D1 allo mod	CYP2C19 act	hDAT+cocaine	CYP2C9 inhib
CCOC(=O)C1=C(C)SC2=NS(=O)(=O)CCN21	1	40	0.39	0.6	-0.48	-2
O=C(CN1CCCCC1)Nc1ccc(F)c(Cl)c1	0.9	81*	-0.015	0.2	-2.1	8
CCn1c(CCNC(=O)c2cccs2)nnc1SCC(=O)Nc1nc(-c2ccccc2)cs1	.	.	.	.	-0.53	.
O=C(Nc1ccc(S(=O)(=O)N2CCOCC2)cc1)c1ccc(Br)o1	0.9	-1	1.2	1	-0.44	8
C1=C(CCNC2=NCCCCC2)CCCC1	1	12	0.058	0.9	-0.68	1
CC1(C)CC(=O)C2=C(C1)NC(SCC(=O)Nc1ccccc1)=C(C#N)C21CCCCC1	0.5	47	-0.07	0.5	-0.17	48
CCOC(=O)c1sc(NC(=O)CCN2C(=O)c3cccc([N+](=O)[O-])c3C2=O)c(C(=O)OCC)c1C	0.4	49	.	0.5	0.8	57*
CN(C(=S)NC1=CCS(=O)(=O)C1)C1CCCCC1	1	21	.	0.8	-0.17	0
CCOC(=O)c1nnn(CC(=O)N2N=C(c3cccc4ccccc34)CC2c2ccccc2)c1C(=O)OCC (stereo not given)	.	.	.	.	0.77	.
COc1ccccc1NC(=O)Nn1cnnc1	1.1	-20	.	1.2	2	-12
O=C1CCN(Cc2ccccc2)CCN1CCO	.	.	.	.	0.18	.
C=C1N(c2ccc(Cl)cc2)C(=O)OC1(C)C	0.7	58*	.	0.4	0.99	27
COC(C[C@H](O)[C@H](C)[C@H](O)COCc1ccccc1)OC	.	.	.	.	-0.091	.
CCc1ccc(OCC(=O)NCc2ccco2)c(Br)c1	0.3	87*	0.93	0.1	-1.3	72*
CCOC(=O)C1=C(C)N=c2sc(=C(C)C)c(=O)n2C1c1ccc(N(C)C)cc1 (stereo not given)	.	.	.	.	0.012	.
COc1ccc(Oc2ccc(S(=O)(=O)N3CCCCC3)cc2S(=O)(=O)N2CCCCC2)cc1	.	.	-0.68	.	.	.
CC1(c2ccccc2)NC(=S)N2C1NC(=S)N2c1ccccc1 (stereo not given)	0.7	70*	.	0.3	-0.17	33
O=C(Nc1ccccc1)c1cc(N2CCOCC2)nc2ccccc12	0.5	20	.	0.8	-0.8	51*
Cc1cc(NS(=O)(=O)c2ccc(NC(=O)c3ccco3)cc2)no1	1	-5	0.3	1.1	2.7*	0
Cc1cc(C)c2c(N)c(S(=O)(=O)c3ccccc3)sc2n1	3*	56*	0.27	0.4	0.21	-196
CC(C)CC(NC(=O)C(NC(=O)OC(C)(C)C)C(C)C)C(=O)NC(CCC(=O)OCc1ccccc1)C(N)=O (stereo not given)	.	.	.	.	-0.35	.
Fc1ccc(Nc2ncnc3sc4c(c23)CCC4)cc1	0.4	88*	.	0.1	2	61*
CCCNC(=O)Cn1c(=O)oc2ccccc21	1.1	74*	.	0.3	0.21	-6
COc1ccc(C2=NOC(C(=O)N3CCCCCC3)C2)cc1OC (stereo not given)	1.1	-1	0.42	1	0.85	-5
O=C1CC(Nc2ccccc2)C(=O)N1CCc1ccccc1 (stereo not given)	0.9	79*	.	0.2	0.038	8
SMILES	CYP2C9 activ	CYP2C19 inh	D1 allo mod	CYP2C19 act	hDAT+cocaine	CYP2C9 inhib
CCC(C)NC(=O)c1c(-c2cc(Cl)c(OC)c(Cl)c2)noc1C (stereo not given)	.	.	-0.14	.	.	.
Cc1ccccc1C(=O)NCc1nnc(SCC(=O)N2c3ccccc3Sc3ccccc32)n1C	1	23	.	0.8	-0.012	-3
CCN1C(=O)c2cccc3c(NC(=O)c4cccc(N5C(=O)CCC5=O)c4)ccc1c23	0.9	-5	-0.91	1.1	.	10
CCN(c1cccc(C)c1)c1nc2ccsc2c(=O)s1	0.1	65*	.	0.3	1	87*
CCOC(=O)CC1(c2ccccc2)CCOC(C)(C)C1 (stereo not given)	0.7	87*	.	0.1	0.08	34
COc1cccc(C(=O)NC(Cc2ccccc2)c2ccc3c(c2)OCCCO3)c1 (stereo not given)	0.2	46	.	0.5	0.91	75*
COc1ccccc1C1CC(=O)NC(C)=C1C(=O)OCC(C)C (stereo not given)	0.8	48	-1.1	0.5	0.14	23
COc1ccc(CC(NC(C)=O)C(=O)N2CCN(C(=O)Nc3ccc(Cl)cc3)CC2)cc1OC (stereo not given)	0.7	16	-0.47	0.8	0.0099	30
COc1ccc(OC)c2sc(NC(=O)c3ccc(Cl)s3)nc12	0.8	9	-0.14	0.9	1.4	22
Cc1cc(NC(=O)C2C3C(=O)N(CC4CCCO4)C(C(=O)NCc4ccccc4)C34C=CC2(C)O4)no1 (stereo not given)	.	.	.	.	-0.019	.
O=C1CC(C(=O)O)S/C(=N\NC(=O)c2ccccc2)N1 (stereo not given)	1	2	.	1	-1.1	3
Cc1ccc2cc(C(c3nnnn3Cc3ccccc3)N3CCc4ccccc43)c(=O)[nH]c2c1 (stereo not given)	0.7	10	.	0.9	-0.4	30
CC(C)CNS(=O)(=O)c1ccc(S(=O)(=O)N2CCCN(Cc3ccccc3)C2)cc1	0.7	50*	-0.87	0.5	0.84	28
Cc1nc(NC(=O)CN(C)S(=O)(=O)c2ccc(Br)cc2)sc1C	0.3	94*	.	0.1	0.031	67*
COc1ccc(C(=O)N(Cc2ccco2)C(C(=O)NC2CCCC2)c2ccc(O)cc2)cc1OC (stereo not given)	0.4	50*	0.17	0.5	-0.69	56*
Cn1c(=O)c2[nH]c(-c3ccccc3)nc2n(C)c1=O	.	.	.	.	-0.26	.
O=C(CSc1ccc2c(c1)OCCO2)NCc1ccco1	0.3	55*	-1.1	0.5	-0.054	70*
O=C(CN1CCOCC1)Nc1cccc(Cl)c1Cl	1.3	78*	1.7	0.2	-0.89	-30
CC(=O)Nc1ccc(S(=O)(=O)NC2(C(F)(F)F)NC(=O)N(C3CCCCC3)C2=O)cc1 (stereo not given)	0.7	-9	.	1.1	0.087	30
O=C(NCc1cccnc1)C1c2ccccc2C(=O)N1Cc1ccco1 (stereo not given)	0.8	78*	-0.72	0.2	0.037	21
COC(=O)[C@@H]1C[C@H]2CC[C@H](O)C[C@H]2N1Cc1ccc(C)s1	.	.	.	.	-0.94	.
Cc1ccc2nc3c(cc2c1)CN(Cc1ccco1)C(=NCC1CCCO1)S3 (stereo not given)	0.2	52*	2.4	0.5	0.87	79*
CCCc1ncc(C(O)c2cccc3ccccc23)n1C (stereo not given)	0.6	61*	-0.43	0.4	0.02	40
COc1ccc(N2CC(C(=O)NCCCN3CCOCC3)CC2=O)cc1 (stereo not given)	0.9	1	0.98	1	-0.36	13
